These results are taken from PubChem BioAssay (Tox21).

Where “and” joins values, the source holds several entries; their conditions need not be identical. Equal entries are not always repeated. Inconclusive results are not listed. Where a structure was tested more than once in an assay, its records may differ in their call. Calls of active or inactive are those of the source. The call rests on the fitted dose curve; in most records, active means well fitted curve in the direction sought with a large enough effect in the repeat runs; inconclusive means weak or mixed curves; inactive means no such curve, though single readings can be large; an effect the other way counts as inactive or inconclusive.

The nature of assay [1]: A CellTox Green Cytotoxicity Assay to monitor cytotoxicity in HepG2 cells - 32 hour (AID 1224883). Further: nearly all actives have a fitted effect of over 50% in size. In a few lines:
(§1)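 Measurements at 0, 8, 16, 24, 32 and 40 h of treatment captured CellTox Green fluorescence in HepG2 cells that had been co-plated with reagent and preincubated 5 h at 37 C/5% CO2.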

A short description of assay [2]: A CellTox Green Cytotoxicity Assay to monitor cytotoxicity in HEK293 cells - 8 hour (AID 1224884). Further: nearly all actives have a fitted effect of over 35% in size. Summed up:
(§2)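 Tox21 screen in HEK293: membrane-impermeant cyanine dye fluoresces on binding dead-cell DNA; compound pinned 5 h post-seeding, plates held at 37 C, signal read repeatedly through 40 h.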

A short description of assay [3]: qHTS RealTime-Glo MT Cell Viability Assay in HepG2 cells - 16 hour (AID 1224885). Further: nearly all actives have a fitted effect of over 50% in size. Summed up: (§3)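 Cell number in HepG2 cultures estimated from NanoLuc luminescence generated by metabolic reduction of a prosubstrate by living cells. The homogeneous, nonlytic format allowed repeated reads at 0, 8, 16, 24, 32 and 40 h of compound exposure.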
For orientation: qHTS replaces the single test concentration by a dilution series.

Assay [4] can be described thus: qHTS RealTime-Glo MT Cell Viability Assay in HEK293 cells - 24 hour (AID 1224886). Further: nearly all actives have a fitted effect of over 50% in size. In a few lines: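 Homogeneous bioluminescent viability format in HEK293 cells (600 cells/well). Following 5 h at 37 C/5% CO2, 23 nL compound was pintooled; the signal was measured repeatedly during 40 h incubation.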
A short description of assay [5]: qHTS RealTime-Glo MT Cell Viability Assay in HEK293 cells - 8 hour (AID 1224887). Further: nearly all actives have a fitted effect of over 50% in size. In a few lines: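 HEK293 + NanoLuc + prosubstrate, 600 cells/well; 5 h, 37 C/5% CO2; compound 23 nL in DMSO by pintool; 37 C; luminescence read at 0, 8, 16, 24, 32 and 40 h time points.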
Assay [6] can be described thus: A CellTox Green Cytotoxicity Assay to monitor cytotoxicity in HEK293 cells - 16 hour (AID 1224888). Further: nearly all actives have a fitted effect of over 35% in size. Summed up: as §2
The nature of assay [7]: qHTS RealTime-Glo MT Cell Viability Assay in HepG2 cells - 0 hour (AID 1224889). Further: nearly all actives have a fitted effect of over 50% in size. Summed up: as §3
Assay [8] is described as follows: A CellTox Green Cytotoxicity Assay to monitor cytotoxicity in HepG2 cells - 8 hour (AID 1224890). Further: nearly all actives have a fitted effect of over 45% in size. In a few lines: as §1
Assay [9] is described as follows: qHTS assay to identify small molecule antagonists of the estrogen receptor alpha (ER-alpha) signaling pathway using the BG1 cell line in the presence of 0.1 nM 17-beta-estradiol - cell viability counter screen (AID 1259241). Further: nearly all actives have a fitted effect of over 40% in size. Summed up:
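Live-cell protease activity (CellTiter-Fluor fluorescence, 30 min) was read in the same wells after VM7Luc4E2 cells had been exposed to compounds with 0.1 nM 17beta-estradiol for 22 hr at 37C.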

Assay [10] in a line: qHTS assay to identify small molecule antagonists of the androgen receptor (AR) signaling pathway using the MDA cell line in the presence of 0.5 nM R1881 - cell viability counter screen (AID 1259242). Further: nearly all actives have a fitted effect of over 45% in size. Summed up: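 Concentration-response screen of compounds for toxicity in MDA-kb2 reporter cells: 16 hr at 37C with 0.5 nM R1881, endpoint live-cell protease fluorescence measured in the reporter wells.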
Potency means the concentration at half of the fitted maximal effect.

For the compound `CCCCCCCCCCCCCC[P+](CCCC)(CCCC)CCCC`, the Potency in [1] was 19.4 µM (active) and 15.5 µM (active); in assay [2], 17.3 µM (active) and 21.9 µM (active); in assay [3] it was 21.8 µM (active) and 15.5 µM (active); in assay [4], 387 nM (active) and 616 nM (active); in assay [5] it was 24.4 µM (active) and 19.5 µM (active); in assay [6] it was 17.3 µM (active) and 19.5 µM (active). In addition, the Potency in assay [8] was 24.4 µM (active) and 19.5 µM (active); in [9], 60.8 µM (active) and 30.6 µM (active); in assay [10] it was 27.1 µM (active) and 21.7 µM (active). For the same compound, the Potency entry in assay [7] was “inactive”.
On to `CC(=O)O[C@]1(C(C)=O)CC[C@H]2[C@@H]3C[C@H](C)C4=CC(=O)CC[C@]4(C)[C@H]3CC[C@@]21C`, for which the Potency result in [1], in assay [2], in assay [3], in [5], in assay [6] and in [8] was “inactive” throughout. The Potency result in assay [9] and in [10] was “inactive” throughout. Besides, the Potency is 15.5 µM (active) in assay [4]; 174 nM (active) and 301 nM (active) in [7].
Take `C=CC(=O)OCCCCCCCC`: the Potency result in assay [1], in assay [2], in [3], in [4], in assay [5] and in assay [6] was “inactive” in each case. Besides, the Potency result in [7], in assay [8], in assay [9] and in [10] was “inactive” each time.
On to `NC(N)=NC(=O)Cc1c(Cl)cccc1Cl`, for which the Potency result in [1], in assay [2], in [3], in assay [4], in assay [5] and in [6] was “inactive” throughout. Also, the Potency result in assay [7], in [8], in assay [9] and in [10] was “inactive” in each case.
Take `CC(C)(C)NCC(O)COc1ccccc1OCC1CCCO1` (centres undefined): the Potency result in assay [1], in assay [2], in [3], in assay [4], in assay [5] and in [6] was “inactive” throughout. In addition, the Potency entry in [7], in assay [8], in assay [9] and in [10] was “inactive” in each case.
For `CC(N)=O`, the Potency result in assay [1], in [2], in assay [3], in assay [4], in [5] and in assay [6] was “inactive” each time. Also, the Potency result in assay [7], in [8] and in [10] was “inactive” each time.
As for `Cc1ccc(-c2cc(C(F)(F)F)nn2-c2ccc(S(N)(=O)=O)cc2)cc1`, the Potency is 48.8 µM (active) and 49 µM (active) in [1]; 48.8 µM (active) and 43.6 µM (active) and inactive in [3]; 38.7 µM (active) and 30.9 µM (active) in [4]; 43.5 µM (active) and 30.9 µM (active) and inactive in assay [5]; 54.9 µM (active) in assay [8]. Also, the Potency entry in assay [2], in [6], in assay [7] and in assay [10] was “inactive” in each case.
Regarding `COc1ccc(CCN2CCC(Nc3nc4ccccc4n3Cc3ccc(F)cc3)CC2)cc1`, the Potency was 19.9 µM (active) and 9.52 µM (active) in assay [1]; 44.6 µM (active) and 26.8 µM (active) in [2]; 28.1 µM (active) and 21.3 µM (active) in assay [3]; 6.3 µM (active) and 10.7 µM (active) in assay [4]; 12.6 µM (active) and 9.52 µM (active) in assay [5]; 35.4 µM (active) and 26.8 µM (active) in assay [6]. Further, the Potency in assay [8] is 39.8 µM (active) and 23.9 µM (active); in [9], 49.6 µM (active); in assay [10], 17.6 µM (active) and 21.1 µM (active). Also, the Potency result in assay [7] was “inactive”.
For the compound `CC(C)CCOC(=O)c1ccc(N(C)C)cc1`, the Potency result in [1], in assay [2], in [3], in [4], in [5] and in [6] was “inactive” throughout. The Potency result in assay [7], in assay [8], in assay [9] and in [10] was “inactive” throughout.
As to `CCCNC(C)C(=O)Nc1ccccc1C` (centres undefined), the Potency result in assay [1], in [2], in assay [3], in [4], in assay [5] and in assay [6] was “inactive” throughout. The Potency entry in [7], in assay [8] and in assay [10] was “inactive” throughout.
As for `OCCOCCN1CCN(C(c2ccccc2)c2ccc(Cl)cc2)CC1` (centres undefined), the Potency is 24.2 µM (active) and inactive in assay [1]; 48.3 µM (active) and inactive in assay [3]; 6.83 µM (active) and inactive in assay [4]; 43.1 µM (active) and inactive in assay [8]. For the same compound, the Potency result in [2], in assay [5], in assay [6], in assay [7] and in [10] was “inactive” each time.
Turning to `CCN1CCCC1CNC(=O)c1cc(S(=O)(=O)CC)c(N)cc1OC` (centres undefined), the Potency entry in assay [1], in assay [2], in [3], in assay [4], in assay [5] and in assay [6] was “inactive” each time. Moreover, the Potency result in assay [7], in assay [8], in assay [9] and in assay [10] was “inactive” each time.
`COc1cc(C(=S)N2CCOCC2)ccc1O`: the Potency result in assay [1], in assay [2], in [3], in assay [4], in assay [5] and in [6] was “inactive” in each case. The Potency entry in [7], in assay [8] and in assay [10] was “inactive” each time.
As for `C=C(C)C(=O)O`, the Potency entry in [1], in [2], in [3], in assay [4], in [5] and in assay [6] was “inactive” each time. In addition, the Potency result in [7], in assay [8], in [9] and in [10] was “inactive” in each case.
In the case of `OCCN1CCNCC1`, the Potency result in assay [1], in assay [2], in assay [3], in assay [5], in assay [6] and in assay [7] was “inactive” each time. The Potency entry in assay [8], in assay [9] and in assay [10] was “inactive” throughout. Moreover, in assay [4], the Potency was 7.9 µM (active).
With `CN(C)c1ccc2nc3ccc(=[N+](C)C)cc-3sc2c1`, the Potency result in assay [1], in [2], in assay [6], in assay [7] and in assay [8] was “inactive” throughout. Also, the Potency is 14.9 µM (active) and 17.4 µM (active) and 19 µM (active) in [3]; 2.36 µM (active) and 2.19 µM (active) and 2.68 µM (active) in assay [4]; 2.97 µM (active) and 2.75 µM (active) and 3.01 µM (active) in assay [5]; 26.2 µM (active) and 27.3 µM (active) and 29.8 µM (active) in assay [9]; 6.11 µM (active) and 1.88 µM (active) in assay [10].
`O=S(=O)(O)c1ccc2nc(-c3ccccc3)[nH]c2c1`: the Potency result in assay [1], in [2], in assay [3], in assay [4], in assay [5] and in assay [6] was “inactive” in each case. The Potency entry in assay [7], in assay [8] and in [10] was “inactive” each time.
Consider `Nc1nc(=S)c2[nH]cnc2[nH]1`, for which the Potency result in assay [1], in [2], in [3], in assay [5], in assay [6] and in assay [7] was “inactive” in each case. The Potency result in [8], in [9] and in assay [10] was “inactive” in each case. Also, the Potency in assay [4] was 21.9 µM (active).
For the compound `CCCCCCCCCCCC[N+](C)(C)C`, the Potency in assay [1] was 43.5 µM (active) and 49 µM (active) and 43.6 µM (active); in assay [4], 4.89 µM (active); in assay [10] it was “inactive and 24.3 µM (active)”. Further, the Potency entry in [2], in assay [3], in assay [5], in assay [6], in assay [7] and in assay [8] was “inactive” throughout. Further, the Potency result in assay [9] is “inactive”.
